High-throughput results: PubChem, National Center for Advancing Translational Sciences (NCATS)
An excerpt weighted towards active compounds, which were near 12% of everything screened.
SARS PLP yeast: blocks SARS-CoV papain-like protease in a yeast assay; S. cerevisiae expressing SARS-CoV PLpro, growth rescue; Potency, µM (series often up to 32.9 µM), for the others: top-dose activity, positive = growth rescue, hits mostly activators; hit rate 0.19% among 330,000; calls by dose curve; further: 0% is about no effect; nearly all actives have a fitted effect of over 55% in size
Pf growth 48h: inhibits P. falciparum growth in the first generation, 48 h; P. falciparum luciferase growth in erythrocytes, 48 h; Potency, µM (titrated, usually from 28.7 µM), for the others: top-dose activity change, negative = inhibition, most hits filed as inhibitors; hit rate 5.9% among 310,000; AID 504832; further: on the % scale 0 is the no-effect control and ±100 the full control effect
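Luminescence readout; reporter = integrated firefly luciferase in P. falciparum. RBC culture at 2% hematocrit, 0.1% parasitemia final, 37 C/5% CO2; decreased signal taken as growth inhibition.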
Pf growth 96h: inhibits malaria parasite growth, 96 h; P. falciparum luciferase reporter growth, 96 h; Potency, µM (highest dose often 28.7 µM), for inactives: top-dose activity change, negative = inhibition, usual class: inhibitors; hit rate 6.9% among 320,000; AID 504834; further: on the % scale 0 is the no-effect control and ±100 the full control effect
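Parasite growth measured via integrated firefly luciferase reporter in P. falciparum. Infected erythrocytes at 2% hematocrit, 0.05% parasitemia final were treated 96 hours at 37 C under 5% CO2, and luminescence was read.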
Sm TGR inh: blocks Schistosoma mansoni thioredoxin glutathione reductase; purified TGR, DTNB reduction, TNB absorbance 405 nm; hit rate 3% among 360,000; Potency, µM (titrated, usually from 114 µM), for the others: top-dose activity change, negative = inhibition, actives largely listed as inhibitors; AID 485364; further: on the % scale 0 is the no-effect control and ±100 the full control effect; nearly all actives have a fitted effect of over 60% in size
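First, TGR (20 nM dispensed) and NADPH were mixed with compound. Second, a 15 min room-temperature incubation followed. Third, further NADPH and then DTNB were added to start the reaction. Finally, TNB absorbance was monitored kinetically.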
AmpC no deterg: inhibitors of E. coli AmpC beta-lactamase without detergent; P00811; AmpC nitrocefin hydrolysis, absorbance 480 nm, 0.0001% Triton; Potency, µM (top dose mostly 57.1 µM), inactives show top-dose activity change, negative = inhibition, actives largely listed as inhibitors; hit rate 0.52% among 330,000;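 further: plate controls were no compound for no effect and no enzyme for full effect; nearly all actives have a fitted effect of over 20% in size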
Target sequence (P00811 whole entry, looked up): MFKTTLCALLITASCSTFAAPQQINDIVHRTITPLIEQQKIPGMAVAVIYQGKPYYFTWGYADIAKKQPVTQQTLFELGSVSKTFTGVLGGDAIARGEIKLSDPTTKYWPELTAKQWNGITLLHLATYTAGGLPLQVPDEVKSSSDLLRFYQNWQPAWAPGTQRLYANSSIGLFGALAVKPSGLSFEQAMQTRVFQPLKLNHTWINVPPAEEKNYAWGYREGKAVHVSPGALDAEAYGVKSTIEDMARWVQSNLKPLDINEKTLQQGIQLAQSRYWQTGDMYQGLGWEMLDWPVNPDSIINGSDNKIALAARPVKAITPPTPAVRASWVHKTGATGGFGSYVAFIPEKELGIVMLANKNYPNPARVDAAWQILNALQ
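20 mM phosphate pH 7.0 + 0.01% (detergent screen) or 0.0001% Triton X-100; 5.3 nM AmpC reagent; cpd preinc 15 min RT; nitrocefin (800 uM stock) to start; A480 q20 s × 4 min; Activity was normalised to no-enzyme and no-compound control wells.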
AmpC detergent: inhibitors of E. coli AmpC beta-lactamase with detergent | P00811 | AmpC hydrolysis of nitrocefin, absorbance 480 nm, 0.01% Triton | Potency, µM (doses to about 114 µM), for inactives: at the highest dose activity change, negative = inhibition, actives largely listed as inhibitors | hit rate 0.041% among 370,000 | AID 485294;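 further: 0% = no-compound wells and -100% = no-enzyme wells; nearly all actives have a fitted effect of over 25% in size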
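20 mM phosphate pH 7.0 + 0.01% (detergent screen) or 0.0001% Triton X-100; 5.3 nM AmpC reagent; cpd preinc 15 min RT; nitrocefin (800 uM stock) to start; A480 q20 s × 4 min; Activity was normalised to no-enzyme and no-compound control wells.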
Numbers without * were called inactive; ? = inconclusive; . = not tested or not shown; ! = a repeat was not active; [ ] = dose if it differs, or a comment. Unless noted, the call rests on the fitted dose curve; in most records, active means well fitted curve in the direction sought with a large enough effect; inconclusive means small, poorly fitted or top-dose-only effect, or another doubt; inactive means no such curve, though single readings can be large; an effect the other way counts as inactive or inconclusive. Potency means the concentration at half of the fitted maximal effect.

SMILES	SARS PLP yeast	Pf growth 48h	Pf growth 96h	Sm TGR inh	AmpC no deterg	AmpC detergent
O=C(CSc1nnc(-c2ccccn2)n1Cc1ccco1)c1ccc(Cl)cc1	-1%	-29%	.	20µM*	8%	-13%
Cc1ccc(NC(=O)c2nc(S(=O)(=O)Cc3ccccc3C)ncc2Cl)cc1C	-30%	31%	?	11µM*	-38%	-6%
CCc1ccc(N(CC(=O)N2CCOCC2)S(C)(=O)=O)cc1	-2%	-5%	13µM*	1%	-1%	-16%
Cc1ccc(OCC(=O)NC(=S)Nc2ccc(S(=O)(=O)Nc3cc(C)on3)cc2)c(Br)c1	-5%	?	-13%	-11%	-26%	-2%
O=C(N/N=C/c1c(O)n(CCc2ccccc2)c(=O)[nH]c1=O)c1ccncc1	-9%	-8%	?	18µM*	-34%	-1%
CCc1ccc(S(=O)(=O)c2cn(Cc3ccccc3)c3cc(F)c(F)cc3c2=O)cc1	.	.	.	-2%	.	-11%
CCOC(=O)CC(=O)c1sc2c(c1N)c(=O)[nH]c(=O)n2-c1ccc(OC)cc1	-1%	?	5.2µM*	3%	-28%	-1%
CC(=O)c1cc(C(=O)N2CCc3c([nH]c4ccccc34)C2C2CCCCC2)[nH]n1 (configuration not stated)	0%	?	?	.	-46%	?
O=C(CSc1nc2ccccc2c(=O)n1CC1CCCO1)NCC1CCCO1 (configuration not stated)	-3%	-12%	5.2µM*	12%	-6%	?
Cn1c(=O)c2c(ncn2CC(=O)N/N=C/C=C/c2ccco2)n(C)c1=O	-1%	31%	35%	11µM*	-1%	?
CC(OC(=O)COc1ccccc1Cc1ccccc1)C(=O)N(C)c1ccccc1 (configuration not stated)	-26%	?	-10%	1%	72%	-11%
O=C(COc1ccccc1)N/N=C/c1ccc2c(c1)OCO2	2%	12%	361%	-3%	?	3%
CCOC(=O)C1C(=O)CC(C)(O)C(C(=O)OCC)C1c1cccc(OC)c1 (configuration not stated)	8%	7%	18%[5.75 µM]	0%	12%	?
Cc1cccc(C(=O)N2CCCC(N3CCN(c4cccc(Cl)c4)CC3)C2)n1 (configuration not stated)	-1%	-7%	-4%	-2%	82%	2%
CCOc1cccc(CNC(=O)c2ccc(N3CCCC3)c(NC(=O)NCc3ccc(F)cc3)c2)c1	.	.	.	6%	.	9%
O=C(O)CCC(=O)N1CCc2cc(S(=O)(=O)NCc3ccc(Cl)cc3)ccc21	0%	10%	12µM*	-12%	-25%	2%
O=C1NC(=S)N(c2ccccc2)C(=O)/C1=C/c1ccco1	-5%	16%	-12%	14µM*	-42%	-14%
COC(=O)c1cccc(NC(=S)Nc2cccc(Cl)c2Cl)c1	1%	44%	?	45µM*	-23%	7%
COc1ccc(C(C(=O)NCC2CCCO2)N(C(=O)c2snc(C(N)=O)c2N)c2ccccc2C)cc1OC (configuration not stated)	3%	12µM*	34%	0%	45%	0%
CCOc1ccccc1N1CCN(C(=O)NC2CCCCC2)CC1	-3%	-7%	1.7µM*	-2%	44%	-3%
COc1ccc(NC(=S)N(CCCN2CCCCC2)Cc2cccs2)cc1	12%	?	12µM*	-2%	-14%	-8%
CCN(CC)c1nc(N)c2c(N)nc3c(c2c1C#N)CC(c1ccccc1)O3 (configuration not stated)	-3%	2.3µM*	.	4%	-55%	-5%
O=C(CN1CCCC1)Nc1nc(-c2ccc3c(c2)CCN3C(=O)c2ccccc2F)cs1	-1%	15µM*	?	-8%	34%	-4%
CCOc1ccc(NC(=O)Cn2nnc(C(=O)OC)c2C(=O)OC)cc1	.	.	.	5%	.	3%
O=C(CNC(=O)c1ccc(Br)cc1)N/N=C/c1ccc[nH]1	19%	30%	9%	1%	-47%	-5%
SMILES	SARS PLP yeast	Pf growth 48h	Pf growth 96h	Sm TGR inh	AmpC no deterg	AmpC detergent
COC(=O)C1=C(C)N(CC2CC2)C(=NCc2cc(OC)c(OC)c(OC)c2)N[C@H]1c1ccccc1	0%	3%	12µM*!	1%	-22%	?
O=C(Nc1ccc(N2CCN(C(=O)c3ccco3)CC2)cc1)c1ccco1	-2%	-9%	?	2%[57.1 µM]	-11%	0%
Cc1ccc(NC(=O)N/C=C/c2ccco2)cc1C	4%	7%	36%	?	-46%	3%
Cc1cccc(NC(=O)C(=O)NCC(c2cccnc2)N2CCc3ccccc3C2)c1C (configuration not stated)	.	.	.	5%	.	5%
Cc1ccc(-c2[nH]ncc2/C=N/n2c(C)nc3ccccc3c2=O)cc1	-1%	48%	121%	-11%	5%	-3%
COc1ccc(C(=O)N(C)C2CCCCC2)cc1OC1CCN(C(C)C)CC1	1%	5%	4%	-3%	-7%	3%
CCC(C)n1c(-c2ccco2)nc2nc3ccccc3nc21 (configuration not stated)	3%	?	10µM*	0%	27%	?
O=C(Cn1nnc(-c2ccc(CN3CCOCC3)cc2)n1)N1CCCc2ccccc21	0%	?	2.6µM*	-21%	104%	?
CCc1cc(C(c2ccc(OC)c(OC)c2)N2CCOCC2)c(NC(=O)c2ccccc2)s1 (configuration not stated)	22%	?	?	2.5µM*	53%	-4%
C#CCOCCOCCOCCNc1nc(N2CCN(C(=O)C([C@@H](C)CC)n3cc(C(N)Cc4ccc(O)cc4)nn3)CC2)nc(N2CCN(C(=O)[C@H](CCC(=O)O)n3cc(C(N)Cc4ccc(O)cc4)nn3)CC2)n1 (some centres not stated)	0%	0%	1%	4%	206%	4%
COc1ccc(Cn2c(CCC(=O)N3CCN(c4ccccn4)CC3)nc3ncccc3c2=O)cc1	15%	12µM*	?	3%	100%	-5%
COc1ccccc1CCNC(=O)C(C)n1nc(C)c2c(C)n(-c3ccccc3)nc2c1=O (configuration not stated)	5%	-12%	12µM*	-3%	-1%	?
Cc1ccc(NC(=O)Cc2nc(CSc3nnc(-c4ccc5c(c4)OCO5)o3)cs2)cc1	2%	212%	3.7µM*	-1%	-31%	?
